From the supplement of paper PMC13380429

Tested on: Vero E6 infected with SARS-CoV-2
Test: inhibition of SARS-CoV-2 cytopathic effect; higher = more antiviral protection, active = above 15
Conditions: 48 h

Measured: inhibition of SARS-CoV-2 cytopathic effect

CC(C)CCC[C@@H](C)[C@H]1CC[C@H]2[C@@H]3CC=C4C[C@@H](O)CC[C@]4(C)[C@H]3CC[C@]12C [cholesterol]
inactive: 1 nM -1.33% | 8.33 nM 1.96% | 100 nM 1.08% | 833.33 nM -1.83% | 10000 nM 2.29%

N#CN=C(NCCCCCCOc1ccc(Cl)cc1)Nc1ccncc1
inactive: 1 nM 0.77% | 8.33 nM -0.03% | 100 nM -4.25% | 833.33 nM -15% | 10000 nM -17.4%

CN(C)CCCNC(=O)c1ccc(-c2cc(O)c3ncccc3c2)cc1
inactive: 1 nM -1.74% | 8.33 nM -0.41% | 100 nM 1.01% | 833.33 nM -0.72% | 10000 nM 6.05%

COc1nc(C)nc(Cl)c1NC1=NCCN1 [moxonidine]
inactive: 1 nM -0.54% | 8.33 nM 1.98% | 100 nM -1.9% | 833.33 nM -2.44% | 10000 nM -1.74%

CCC(=O)c1cc(-c2ccc(Cl)cc2)n(-c2ccc(S(N)(=O)=O)cc2)c1C
inactive: 1 nM -0.96% | 8.33 nM -3.03% | 100 nM 0.71% | 833.33 nM -1.12% | 10000 nM 3.3%

O=C(O)Cc1ccc2c(c1)C(=O)c1ccccc1CO2 [isoxepac]
inactive: 1 nM -4.41% | 8.33 nM -3.03% | 100 nM -6.78% | 833.33 nM -4.01% | 10000 nM 0.02%

Cc1cccc(C(=O)NCN2CCN(c3ccccc3C#N)CC2)c1
inactive: 1 nM -2.23% | 8.33 nM 0.9% | 100 nM -0.16% | 833.33 nM 0.2% | 10000 nM 0.79%

CCCCCCOc1ccccc1C(N)=O [exalamide]
inactive: 1 nM -5.16% | 8.33 nM -3.3% | 100 nM -2.73% | 833.33 nM -0.34% | 10000 nM -3.76%

CCCCc1ccc(O)cc1O [rucinol]
inactive: 1 nM -2.6% | 8.33 nM -3.11% | 100 nM 2.12% | 833.33 nM -0.13% | 10000 nM 0.4%

O=C(NCCCN1CCOCC1)c1ccc(Cl)cc1 [eprobemide]
inactive: 1 nM 0.75% | 8.33 nM 1.72% | 100 nM 4.31% | 833.33 nM -1.08% | 10000 nM 0.69%

CCN(CCCOc1ccc2c(Nc3cc(CC(=O)Nc4cccc(F)c4)[nH]n3)ncnc2c1)CCOP(=O)(O)O [barasertib]
inactive: 1 nM -0.38% | 8.33 nM 0.9% | 100 nM -1.02% | 833.33 nM -2.03% | 10000 nM -4.38%

CO[C@H]1CC[C@H](N2C(=O)CNc3ncc(-c4ccc(C(C)(C)O)nc4)nc32)CC1
inactive: 1 nM 0.96% | 8.33 nM -0.05% | 100 nM 0.58% | 833.33 nM -3.48% | 10000 nM -14.6%

O=C(N[C@H]1CN2CCC1CC2)c1ccc(Cl)cc1
inactive: 1 nM 1.35% | 8.33 nM 0.97% | 100 nM 1.21% | 833.33 nM 0.86% | 10000 nM 1.51%

Cn1c(=O)cc(N2CCC[C@@H](N)C2)n(Cc2cc(F)ccc2C#N)c1=O [trelagliptin]
inactive: 1 nM -1.51% | 8.33 nM 0.34% | 100 nM 1.49% | 833.33 nM -0.45% | 10000 nM 3.01%

CC(C)C[C@@H]1NC(=O)[C@@H](C(C)C)NC(=O)[C@@H]2CCCN2C(=O)[C@@H](CC(=O)O)NC(=O)[C@@H](Cc2c[nH]c3ccccc23)NC1=O
inactive: 1 nM -2.63% | 8.33 nM 1.4% | 100 nM -0.29% | 833.33 nM -0.26% | 10000 nM -0.15%

CN[C@@H](C)C(=O)N[C@H](C(=O)N1CCC[C@H]1C(=O)Nc1sc(-c2ncco2)nc1-c1ccccc1)C1CCCCC1
inactive: 1 nM -0.55% | 8.33 nM -0.2% | 100 nM -0.7% | 833.33 nM 0.89% | 10000 nM 0.18%

CCCNCC(O)COc1ccccc1C(=O)CCc1ccccc1 (stereo not given) [propafenone]
inactive: 1 nM -2.13% | 8.33 nM -0.69% | 100 nM 2.83% | 833.33 nM 3.83% | 10000 nM -0.5%

CCC[C@H]1C(=O)N2C(N(C)C)=Nc3ccc(C)cc3N2C1=O [azapropazone]
inactive: 1 nM -0.8% | 8.33 nM -0.4% | 100 nM -0.47% | 833.33 nM -0.49% | 10000 nM -3.61%

COc1cc2ncnc(Nc3cccc(Cl)c3)c2cc1OC [tyrphostin-AG-1478]
active: 10000 nM 17.9%
inactive: 1 nM -0.71% | 8.33 nM -1% | 100 nM -7.3% | 833.33 nM -11.1%
